Source: PubChem BioAssay (NCI)
About 79,000 compounds went through this panel and 15% of them were active in at least one assay; those are over-represented in the sample as a whole. Unmarked numbers belong to inactive results. Rule as the data show it: active = growth inhibition above about 70%; inactive = the rest.

Test: NCI Yeast Anticancer Drug Screen. Data for the mlh1 rad18 strain (AID 175)
Conditions: S. cerevisiae mlh1 rad18 strain growth inhibition; at 5.0 µM (retest, dose inferred, filed as 0.5); hits give high values
Procedure, shortened: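 In this whole-cell yeast screen, a strain with altered DNA damage repair is challenged with compound, and its growth is measured against matched vehicle-treated controls.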

Compound | growth inhibition [%]
CCOC(=O)C[P+](c1ccc(C)cc1)(c1ccc(C)cc1)c1ccc(C)cc1 | 6
O=C(NCCl)Nc1ccccc1 | 6
O=c1[nH]c2ccccc2c2cccc(F)c12 | 7
O=C(c1c(F)c(F)c(F)c(F)c1F)N1CCN(C(=O)c2c(F)c(F)c(F)c(F)c2F)C1=S | 32
O=C(CNS(=O)(=O)Cc1ccccc1)NCC(=O)NNc1ccccc1 | 31
CC1(C)C(=O)N(CCCCCCN2C(=O)C(C)(C)c3ccccc32)c2ccccc21 | 3
CC(=O)Nc1cccc2c1ccc1ccc3ccccc3c12 | 32
COc1ccc(-c2noc(=O)c3ccccc23)cc1 | -1
c1ccc([B-](c2ccccc2)(c2ccccc2)c2ccccc2)cc1 | 1
CCc1cccc(C)c1N1C(=O)C(=O)C(c2nc3ccccc3o2)/C(=N\NS(=O)(=O)c2ccc(C)cc2)C1=O (stereo unspecified) | 5
Cc1ccc(-[n+]2cc([O-])on2)cc1 | -7
CCOC(=O)C(Cc1cn(S(=O)(=O)c2ccccc2)c2ccccc12)(NC(C)=O)C(=O)OCC | 5
CC(=O)N1C=C2CCC3c4ccccc4NC3C2CC1 (stereo unspecified) | -7
O=c1cccccc1[O-].O=c1cccccc1[O-].O=c1cccccc1[O-].[Ce+3] | 26
CC(=O)OC(C#N)CC(C)(C)/[N+]([O-])=[N+](\[O-])C(C)(C)CC(C#N)OC(C)=O (stereo unspecified) | 11
O=C(O)C1(Cc2ccc3c(c2)CCC3)Cc2cc3c(cc2C1)CCC3 | 14
